Results published in PubChem BioAssay (NCATS).
Values joined by “and” are separate entries in the source; they are usually repeats but may differ in a detail not shown here. Equal entries are not always repeated. Inconclusive results are not listed. A call without a number means that no potency is given here. Active and inactive are the calls of the source. Calls come from the whole dose curve; as a rule, active = well fitted curve in the direction sought with a large enough effect; inconclusive = small, poorly fitted or top-dose-only effect, or another doubt; inactive = no such curve, though single readings can be large; an effect the other way counts as inactive or inconclusive.

Molecular target: Cytochrome P450 3A7 (Homo sapiens) (UniProt P24462)
Experiment: Cytochrome P450 family 3 subfamily A member 7 (CYP3A7) small molecule antagonists: luciferase biochemical qHTS assay (AID 1963596); note: nearly all actives have a fitted effect of over 40% in size
Details: P450-Glo CYP3A7 enzyme luminescence, 1 h; series mostly up to 57.4 µM
Procedure, shortened: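 In this luminescent screen, enzyme and proluciferin substrate meet test compound for 10 min before NADPH regeneration solution drives a 1 h room-temperature reaction; detection reagent halts turnover and luminescence is read 20 min later.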
Potency is the fitted concentration of half-maximal effect.

Chain of Cytochrome P450 3A7 (Homo sapiens) (P24462 whole entry, looked up): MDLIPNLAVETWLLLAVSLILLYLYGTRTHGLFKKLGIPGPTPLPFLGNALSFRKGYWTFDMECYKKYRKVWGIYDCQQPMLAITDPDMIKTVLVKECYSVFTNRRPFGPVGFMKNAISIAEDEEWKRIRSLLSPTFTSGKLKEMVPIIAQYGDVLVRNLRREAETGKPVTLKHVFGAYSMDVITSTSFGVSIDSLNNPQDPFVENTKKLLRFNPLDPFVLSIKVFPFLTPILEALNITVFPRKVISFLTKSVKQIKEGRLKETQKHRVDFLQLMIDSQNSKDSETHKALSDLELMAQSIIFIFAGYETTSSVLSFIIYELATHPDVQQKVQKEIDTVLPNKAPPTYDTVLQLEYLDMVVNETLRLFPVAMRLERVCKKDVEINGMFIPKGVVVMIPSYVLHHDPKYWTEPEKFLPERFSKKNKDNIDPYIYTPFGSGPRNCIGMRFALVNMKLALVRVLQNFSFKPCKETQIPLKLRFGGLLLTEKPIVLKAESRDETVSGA

| Compound | Potency |
| --- | --- |
| Cc1c(C(=O)Nc2ccc(N3CC(C)OC(C)C3)nc2)cccc1-c1ccc(OC(F)(F)F)cc1 (stereo not drawn) | inactive |
| O=C(N[C@@H]1CCCc2c1cnn2-c1ccc(F)cc1F)c1ccccn1 | inactive |
| CC(C)(C)NCC(O)COc1cccc2c1CCCC2=O (stereo not drawn) | inactive |
| CC(C(=O)O)c1ccc(C(=O)c2cccs2)cc1 (stereo not drawn) | inactive |
| c1cc(-c2cc(C3CCNCC3)[nH]n2)ccn1 | inactive |
| Cc1onc(-c2ccccc2)c1C(=O)N1CCN(c2ccc([N+](=O)[O-])cc2Cl)CC1 | inactive |
| CCc1cc2c(=O)c(-c3nc4ccccc4s3)coc2c(CN2CCCCC2)c1O | inactive |
| CCCOC(=O)c1ccc(O)cc1 | inactive |
| CN1CCc2cc(Cl)c(O)cc2[C@@H](c2cccc3c2OCC3)C1 | inactive |
| CN(C)C/C=C/C(=O)Nc1cccc(C(=O)Nc2ccc(Nc3nccc(-c4cccnc4)n3)cc2)c1 | inactive |
| CN1CCc2nc(C(=O)N[C@@H]3C[C@@H](C(=O)N(C)C)CC[C@@H]3NC(=O)C(=O)Nc3ccc(Cl)cn3)sc2C1 | inactive |
| C[N+]1(CC2COC(c3ccccc3)(c3ccccc3)O2)CCCCC1 (stereo not drawn) | inactive |
| CN(C)CC(=O)Nc1ccc2[nH]c(=O)c3ccccc3c2c1 | inactive |
| CN1CCN(C2=Nc3ccccc3Nc3ccc(O)cc32)CC1 | inactive |
| COc1ccccc1N1CCN(CC[C@@](C)(C(=O)C2CCCCC2)c2ccccc2)CC1 | inactive |
| COc1ccc(Sc2ccc(NC(=O)c3ccccc3Cl)cc2C#N)cc1 | inactive |
| COc1ccc(CCO[C@@H]2CCCC[C@H]2N2CC[C@@H](O)C2)cc1OC | inactive |
| CCNC(=O)N1CCCN(c2ccc(C(=O)NCCc3ccc(Cl)cc3Cl)cc2NC(=O)c2cccc(Cl)c2)CC1 | inactive |
| O=c1cc(N2CCN(c3cccc(C(F)(F)F)c3)CC2)[nH]c(=O)n1C1CCCCC1 | inactive |
| Clc1ccc2c(c1)C1=NCCN1c1c(-c3noc(C4CC4)n3)ncn1-2 | inactive |

| Compound | Potency |
| --- | --- |
| O=C(COc1ccc(Cl)cc1)NC1CCC(NC(=O)COc2ccc(Cl)cc2)CC1 (stereo not drawn) | inactive |
| O=C(NCc1ccccc1)c1ccc2c(=O)n(-c3cccc(C(F)(F)F)c3)c(=S)[nH]c2c1 | inactive |
| NC(Cc1c[nH]c2ccccc12)C(=O)NC(CCC(=O)O)C(=O)O (stereo not drawn) | inactive |
| C[C@]12C=CC(=O)C=C1CC[C@@H]1[C@@H]2[C@@H](O)C[C@@]2(C)[C@H]1CC[C@]2(O)C(=O)COC(=O)CCC(=O)O | inactive |
| CCCN1CCC(c2cccc(S(C)(=O)=O)c2)CC1 | inactive |
| CC(C)c1cc2c(N3CCN(C4=NCC(C)(C)S4)CC3)ncnc2s1 | inactive |
| CCCCC(CC)COC(=O)c1ccccc1O (stereo not drawn) | inactive |
| CC(C)CCC(=O)CC1c2ccccc2C(=O)N1c1ccc2ccc(Cl)nc2n1 (stereo not drawn) | inactive |
| Nc1ccc(C(=O)Nc2ccccc2N)cc1 | 17.4 µM (active) |
| O=C(O)CNC(=O)c1ccccc1 | inactive |
| Cc1nc2sc(C(=O)NCc3ccncc3)c(N)c2c(C)c1Cl | inactive |
| c1ccc(N2CCN(CCc3nn[nH]n3)CC2)cc1 | inactive |
| COc1cc2ncnc(Nc3cccc(I)c3)c2cc1OC | inactive |
| CCCNc1ccc2ncc(-c3ccc4[nH]ncc4c3)n2n1 | inactive |
| CCN1CCC[C@@H]1CNC(=O)c1ccc2c(c1)NC(=O)c1cccc(C)c1S2 | 20 µM (active) |
| COC(=O)c1cc(Br)cnc1N1CCC(NC2CCCCC2)C(O)C1 (stereo not drawn) | inactive |
| CCCN1CCC[C@@H](c2cccc(S(C)(=O)=O)c2)C1 | inactive |
| Cn1c(=O)n(-c2ccc(C(C)(C)C#N)cc2)c2c3cc(C#Cc4cccnc4)ccc3ncc21 | inactive |
| C[C@H]1CO[C@@H]2Cn3cc(C(=O)NCc4ccc(F)cc4F)c(=O)c(O)c3C(=O)N12 | inactive |

System: not listed separately
Experiment: Viability qHTS for spleen associated tyrosine kinase inhibitor (SYKi) drug resistant MV4-11 cells (AID 1963824); note: nearly all actives have a fitted effect of over 35% in size
Details: SYKi-resistant MV4-11 viability, CellTiter-Glo, 72 h; series mostly up to 45 µM
Procedure, shortened: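 CellTiter-Glo luminescence, read 10 min after reagent addition, reports viability after a 72 hr compound exposure. Cells are an MV4-11 line made resistant to SYK inhibition, seeded at 500 per well onto compound-containing plates.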

| Compound | Potency |
| --- | --- |
| Cc1c(C(=O)Nc2ccc(N3CC(C)OC(C)C3)nc2)cccc1-c1ccc(OC(F)(F)F)cc1 (stereo not drawn) | 10.3 µM (active) |
| O=C(N[C@@H]1CCCc2c1cnn2-c1ccc(F)cc1F)c1ccccn1 | 14.6 µM (active) |
| CC(C)(C)NCC(O)COc1cccc2c1CCCC2=O (stereo not drawn) | inactive |
| CC(C(=O)O)c1ccc(C(=O)c2cccs2)cc1 (stereo not drawn) | inactive |
| c1cc(-c2cc(C3CCNCC3)[nH]n2)ccn1 | inactive |
| Cc1onc(-c2ccccc2)c1C(=O)N1CCN(c2ccc([N+](=O)[O-])cc2Cl)CC1 | 13 µM (active) |
| CCc1cc2c(=O)c(-c3nc4ccccc4s3)coc2c(CN2CCCCC2)c1O | inactive |
| CCCOC(=O)c1ccc(O)cc1 | 0.0863 µM (active) |
| CN1CCc2cc(Cl)c(O)cc2[C@@H](c2cccc3c2OCC3)C1 | 11.6 µM (active) |
| CN(C)C/C=C/C(=O)Nc1cccc(C(=O)Nc2ccc(Nc3nccc(-c4cccnc4)n3)cc2)c1 | 0.461 µM (active) |
| CN1CCc2nc(C(=O)N[C@@H]3C[C@@H](C(=O)N(C)C)CC[C@@H]3NC(=O)C(=O)Nc3ccc(Cl)cn3)sc2C1 | inactive |
| C[N+]1(CC2COC(c3ccccc3)(c3ccccc3)O2)CCCCC1 (stereo not drawn) | 10 µM (active) |
| CN(C)CC(=O)Nc1ccc2[nH]c(=O)c3ccccc3c2c1 | 20.6 µM (active) |
| CN1CCN(C2=Nc3ccccc3Nc3ccc(O)cc32)CC1 | inactive |
| COc1ccccc1N1CCN(CC[C@@](C)(C(=O)C2CCCCC2)c2ccccc2)CC1 | 14.6 µM (active) |
| COc1ccc(Sc2ccc(NC(=O)c3ccccc3Cl)cc2C#N)cc1 | 25.9 µM (active) |
| COc1ccc(CCO[C@@H]2CCCC[C@H]2N2CC[C@@H](O)C2)cc1OC | inactive |
| CCNC(=O)N1CCCN(c2ccc(C(=O)NCCc3ccc(Cl)cc3Cl)cc2NC(=O)c2cccc(Cl)c2)CC1 | 20.6 µM (active) |
| O=c1cc(N2CCN(c3cccc(C(F)(F)F)c3)CC2)[nH]c(=O)n1C1CCCCC1 | inactive |
| Clc1ccc2c(c1)C1=NCCN1c1c(-c3noc(C4CC4)n3)ncn1-2 | inactive |

| Compound | Potency |
| --- | --- |
| O=C(COc1ccc(Cl)cc1)NC1CCC(NC(=O)COc2ccc(Cl)cc2)CC1 (stereo not drawn) | inactive |
| O=C(NCc1ccccc1)c1ccc2c(=O)n(-c3cccc(C(F)(F)F)c3)c(=S)[nH]c2c1 | inactive |
| NC(Cc1c[nH]c2ccccc12)C(=O)NC(CCC(=O)O)C(=O)O (stereo not drawn) | inactive |
| C[C@]12C=CC(=O)C=C1CC[C@@H]1[C@@H]2[C@@H](O)C[C@@]2(C)[C@H]1CC[C@]2(O)C(=O)COC(=O)CCC(=O)O | inactive |
| CCCN1CCC(c2cccc(S(C)(=O)=O)c2)CC1 | inactive |
| CC(C)c1cc2c(N3CCN(C4=NCC(C)(C)S4)CC3)ncnc2s1 | 5.8 µM (active) |
| CCCCC(CC)COC(=O)c1ccccc1O (stereo not drawn) | 5.96 µM (active) |
| CC(C)CCC(=O)CC1c2ccccc2C(=O)N1c1ccc2ccc(Cl)nc2n1 (stereo not drawn) | inactive |
| Nc1ccc(C(=O)Nc2ccccc2N)cc1 | 7.5 µM (active) |
| O=C(O)CNC(=O)c1ccccc1 | inactive |
| Cc1nc2sc(C(=O)NCc3ccncc3)c(N)c2c(C)c1Cl | inactive |
| c1ccc(N2CCN(CCc3nn[nH]n3)CC2)cc1 | inactive |
| COc1cc2ncnc(Nc3cccc(I)c3)c2cc1OC | 2.91 µM (active) and 13 µM (active) |
| CCCNc1ccc2ncc(-c3ccc4[nH]ncc4c3)n2n1 | 0.0116 µM (active) |
| CCN1CCC[C@@H]1CNC(=O)c1ccc2c(c1)NC(=O)c1cccc(C)c1S2 | 20.6 µM (active) |
| COC(=O)c1cc(Br)cnc1N1CCC(NC2CCCCC2)C(O)C1 (stereo not drawn) | inactive |
| CCCN1CCC[C@@H](c2cccc(S(C)(=O)=O)c2)C1 | 10.3 µM (active) |
| Cn1c(=O)n(-c2ccc(C(C)(C)C#N)cc2)c2c3cc(C#Cc4cccnc4)ccc3ncc21 | 0.0447 µM (active) |
| C[C@H]1CO[C@@H]2Cn3cc(C(=O)NCc4ccc(F)cc4F)c(=O)c(O)c3C(=O)N12 | 7.31 µM (active) |
